# According to PubChem BioAssay (NCATS):
# Inconclusive results are not listed. Entries that show only a call come without a potency. Activity calls are given as the source filed them. The call rests on the fitted dose curve; in most records, active means well fitted curve in the direction sought with a large enough effect; inconclusive means small, poorly fitted or top-dose-only effect, or another doubt; inactive means no such curve, though single readings can be large; an effect the other way counts as inactive or inconclusive.
# What was measured:
# [1] = tested on: Zika virus NS2B-NS3 protease; test: Primary screen GU AMC qHTS for Zika virus inhibitors (AID 1347154); further: nearly all actives have a fitted effect of over 70% in size
# Summary of the method: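 Unlinked Zika NS2B hydrophilic domain/NS3 protease domain noncovalent complex (25 nM final) in 10 mM Tris-HCl pH 8.0, 0.01% Tween 20, with AMC peptide substrate. Fluorescence (ex 340, em 450 nm) change over 15 min, room temperature; percent inhibition fitted to 4-parameter Hill equation.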
# [2] = molecular target: Lysine-specific demethylase 5B (Homo sapiens) (UniProt Q9UGL1); test: Optimization screen for KDM5B Histone Demethylases FDH coupled qHTS against the LOPAC library (AID 1347166)
# Chain of Lysine-specific demethylase 5B (Homo sapiens) (Q9UGL1 whole entry, looked up): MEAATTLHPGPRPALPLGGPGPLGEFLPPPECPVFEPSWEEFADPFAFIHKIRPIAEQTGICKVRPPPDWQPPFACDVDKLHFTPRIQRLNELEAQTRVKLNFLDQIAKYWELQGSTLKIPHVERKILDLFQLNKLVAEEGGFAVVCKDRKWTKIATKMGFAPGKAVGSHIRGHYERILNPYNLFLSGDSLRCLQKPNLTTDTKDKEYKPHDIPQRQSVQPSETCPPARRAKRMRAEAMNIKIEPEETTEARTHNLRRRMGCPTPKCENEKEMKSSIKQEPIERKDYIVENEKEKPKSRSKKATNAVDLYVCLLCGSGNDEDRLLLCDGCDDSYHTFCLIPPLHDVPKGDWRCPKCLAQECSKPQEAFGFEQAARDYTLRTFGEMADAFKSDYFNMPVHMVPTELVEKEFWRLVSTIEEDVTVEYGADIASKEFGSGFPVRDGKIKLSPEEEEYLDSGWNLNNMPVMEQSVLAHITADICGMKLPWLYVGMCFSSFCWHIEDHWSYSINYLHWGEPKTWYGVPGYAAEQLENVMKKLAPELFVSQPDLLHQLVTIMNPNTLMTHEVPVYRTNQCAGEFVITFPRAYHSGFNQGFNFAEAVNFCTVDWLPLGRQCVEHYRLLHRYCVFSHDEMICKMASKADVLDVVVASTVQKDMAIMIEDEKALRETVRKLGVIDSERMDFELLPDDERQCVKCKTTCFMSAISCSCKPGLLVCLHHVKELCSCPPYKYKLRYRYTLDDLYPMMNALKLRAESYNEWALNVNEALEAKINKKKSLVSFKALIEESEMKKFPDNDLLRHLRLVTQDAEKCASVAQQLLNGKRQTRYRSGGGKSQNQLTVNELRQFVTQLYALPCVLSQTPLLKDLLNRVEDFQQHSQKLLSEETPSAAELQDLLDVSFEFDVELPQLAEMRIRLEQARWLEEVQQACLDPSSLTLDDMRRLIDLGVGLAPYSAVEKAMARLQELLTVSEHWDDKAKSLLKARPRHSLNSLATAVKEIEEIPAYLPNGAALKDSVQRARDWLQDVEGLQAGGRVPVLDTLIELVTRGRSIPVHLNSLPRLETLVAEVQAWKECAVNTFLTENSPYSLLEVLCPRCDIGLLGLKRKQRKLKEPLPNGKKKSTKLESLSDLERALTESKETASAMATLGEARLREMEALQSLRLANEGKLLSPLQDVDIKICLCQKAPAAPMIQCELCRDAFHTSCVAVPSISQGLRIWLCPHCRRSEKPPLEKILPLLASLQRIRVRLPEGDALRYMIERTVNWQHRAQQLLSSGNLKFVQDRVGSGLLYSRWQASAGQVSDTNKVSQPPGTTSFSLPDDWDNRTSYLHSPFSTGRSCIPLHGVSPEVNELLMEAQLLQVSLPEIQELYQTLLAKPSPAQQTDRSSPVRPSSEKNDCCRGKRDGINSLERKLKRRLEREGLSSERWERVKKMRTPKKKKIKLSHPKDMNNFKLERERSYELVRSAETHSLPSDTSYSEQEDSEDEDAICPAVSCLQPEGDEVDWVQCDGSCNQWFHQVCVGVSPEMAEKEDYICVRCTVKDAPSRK
# Summary of the method: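 KDM5BDeltaAP (200nM final) preincubated 10 min with compound, then 12.5uM H3K4Me3, 25uM a-ketoglutarate, ascorbate, Fe(II), NAD+ and FDH added; 50mM HEPES pH 7.5, 0.01% Tween-20. NADH fluorescence (340/450 nm) change over 30 min, room temperature.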
# [3] = tested on: Zika virus NS2B-NS3 protease (unlinked complex); test: Primary screen GU Rhodamine qHTS for Zika virus inhibitors: Unlinked NS2B-NS3 protease assay (AID 1347159); further: nearly all actives have a fitted effect of over 60% in size; further: potency means the concentration at half of the fitted maximal effect
# Summary of the method: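 Noncovalent NS2B hydrophilic domain/NS3 protease complex (25 nM final) in 10 mM Tris-HCl pH 8.0, 0.01% Tween 20, preincubated 15 min with compounds (up to 114 microM), then 1.5 microM Rhodamine110 substrate. Fluorescence change over 15 min fitted to 4-parameter Hill.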
# [4] = tested on: Zika virus NS2B-NS3 protease (linked construct); test: Primary screen NINDS Rhodamine qHTS for Zika virus inhibitors (AID 1347160); further: nearly all actives have a fitted effect of over 55% in size
# Summary of the method: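 Purified NS2B-NS3 protease with the NS2B hydrophilic domain joined by a flexible linker (25 nM) in 10 mM Tris-HCl pH 8.0, 0.01% Tween 20, preincubated 15 min at RT with compound; Rhodamine110 peptide substrate 1.5 µM; fluorescence change over 15 min; 4-parameter Hill fit.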
# [5] = Confirmatory screen NINDS Rhodamine qHTS for Zika virus inhibitors (AID 1347161); further: potency means the concentration at half of the fitted maximal effect; nearly all actives have a fitted effect of over 60% in size
# Summary of the method: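 Purified linked NS2B-NS3 protease (NS2B hydrophilic domain joined to NS3 protease by flexible linker), 25 nM in 10 mM Tris-HCl pH 8.0, 0.01% Tween 20. Compounds titrated, 15 min preincubation at room temperature; 1.5 microM Rhodamine110 substrate, FITC fluorescence change over 15 min.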
# [6] = tested on: Zika virus NS2B-NS3 protease (linked construct); test: 384 well plate NINDS Rhodamine confirmatory qHTS for Zika virus inhibitors (AID 1347164);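 further: fluorescence from protease cleavage of Ac-LKRR-rhodamine 110 substrate; top concentration of the series differs between compounds; nearly all actives have a fitted effect of over 65% in size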
# Summary of the method: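 Fluorescence read at ex 485 nm/em 538 nm, 25 min after adding 10 microM Ac-LKRR-Rd substrate at room temperature in the dark; signal normalized to no-enzyme and no-inhibitor controls. Enzyme final 5, 30 or 60 nM; compounds, ~15 min preincubation.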
# [7] = Vero cells viability qHTS for Zika virus inhibitors (AID 1347167)
# Summary of the method: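 Counter-screen for cytotoxicity of hits from NS2B-NS3 protease qHTS. Overnight-attached cells (2.5 x 10^5 cells/mL, DMEM/4% FBS) were dosed in titration, incubated 24 to 48 hours, then assayed by CellTiter Glo.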
# [8] = Tertiary RLuc qRT-PCR qHTS assay for Zika virus inhibitors (AID 1347169); further: top concentration of the series differs between compounds; nearly all actives have a fitted effect of over 55% in size
# Summary of the method: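 Luminescence read-out: live-cell Renilla luciferase substrate applied to infected Vero cells, signal measured after 1-1.5 hrs. Cells had received compound before ZIKV-RLuc (Cambodian strain, MOI 1-2) infection and were incubated 48-72 hrs at 37 degrees C.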
# [9] = Confirmatory screen GU Rhodamine qHTS for Zika virus inhibitors qHTS (AID 1347157); further: potency means the concentration at half of the fitted maximal effect; nearly all actives have a fitted effect of over 70% in size
# Summary of the method: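 Enzyme 25 nM in Tris-HCl pH 8.0 + 0.01% Tween 20; compounds up to 114 microM, 15 min RT dark; + Rhod110 substrate 1.5 microM; read t0 and 15 min; delta fluorescence → % inhibition → 4-parameter Hill fit.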
smiles,measurement,setting,value
CCN(CC)C(=O)c1ccc(O)c(OC)c1,Potency,[1],inactive
same,outcome,[2],inactive
Cc1ccc(Nc2cc(-c3cccc(N4C(=O)c5ccccc5C4=O)c3)ncn2)cc1NS(C)(=O)=O,Potency,[3],50.1 µM (active)
same,Potency,[4],inactive
Cc1c(NC(=O)c2ccc(C(C)(C)C)cc2)cccc1-c1cn(C)c(=O)c(Nc2ccc(C(=O)N3CCOCC3)cc2)n1,Potency,[3],inactive
same,Potency,[4],inactive
O=C1NC(=O)C(c2ccccc2)(c2ccccc2)N1,Potency,[1],inactive
same,outcome,[2],inactive
CC(C)OC(=O)C(C)(C)Oc1ccc(C(=O)c2ccc(Cl)cc2)cc1,outcome,[2],inactive
COc1ccc(Cc2nccc3cc(OC)c(OC)cc23)cc1OC,outcome,[2],inactive
CC(C)NCC(O)COc1cccc2[nH]ccc12 (stereo not given),Potency,[3],inactive
same,Potency,[4],inactive
same,outcome,[2],inactive
COc1cccc(-c2cc(=O)c3ccccc3o2)c1N,outcome,[2],inactive
CCn1cc(C(=O)O)c(=O)c2ccc(C)nc21,Potency,[1],inactive
same,outcome,[2],inactive
Clc1ccc(Cn2c(CN3CCCC3)nc3ccccc32)cc1,Potency,[3],inactive
same,Potency,[4],inactive
same,outcome,[2],inactive
CC(=O)c1ccc(S(=O)(=O)NC(=O)NC2CCCCC2)cc1,Potency,[1],inactive
same,outcome,[2],inactive
O=c1[nH]cnc2c1ncn2[C@H]1CC[C@@H](CO)O1,Potency,[3],inactive
same,Potency,[4],inactive
Cc1cccc(Nc2nc(-c3ccncc3)cs2)c1,Potency,[3],inactive
same,Potency,[4],inactive
CN(C)c1cc(NC(=O)CNC(C)(C)C)c(O)c2c1C[C@@H]1C[C@H]3[C@H](N(C)C)C(=O)C(C(N)=O)=C(O)[C@@]3(O)C(=O)C1=C2O,Potency,[5],4.41 µM (active)
same,Potency,[6],inactive
same,Potency,[7],inactive
same,Potency,[8],inactive
CC(C)(C)OC(=O)N[C@H]1CCCCCC=C[C@@H]2C[C@@]2(C(=O)NS(=O)(=O)C2CC2)NC(=O)[C@@H]2C[C@@H](OC(=O)N3Cc4cccc(F)c4C3)CN2C1=O,Potency,[9],49.4 µM (active)
same,Potency,[3],35.5 µM (active)
same,Potency,[4],inactive
same,Potency,[5],49.4 µM (active)
O=C(NCCN1CCOCC1)c1ccc(Cl)cc1,Potency,[1],inactive
same,outcome,[2],inactive
